Experimental data: PubChem BioAssay (EPA / NIEHS)
Inconclusive results are not listed. Active and inactive are the calls of the source. Rule for the calls, unless noted: active = hit-call score of the fitted dose curve at least 0.9, where 1 is the maximum; inactive = score below 0.9.

What was measured:
[1] = read-out: solute carrier (SLC22A1), SLC22A1 (gene 6580); assay: LTEA_HepaRG_SLC22A1: Life Technologies and Expression Analysis (LTEA) Assay for solute carrier (SLC22A1) using HepaRG (AID 2283524); settings: mRNA level, 48 h; actives raise or lower the signal
Method in brief: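 Differentiated human HepaRG cells in serum-free induction medium, exposed 48 h in duplicate to 8-point half-log series from 100 µM top in 0.5% DMSO. SLC22A1 mRNA by TaqMan qRT-PCR normalized to ACTB, GAPDH, POLR2A; bidirectional fit versus DMSO.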

[2] = read-out: Pyruvate Dehydrogenase Kinase 4 (PDK4), PDK4 (gene 5166); assay: LTEA_HepaRG_PDK4: Life Technologies and Expression Analysis (LTEA) Assay for Pyruvate Dehydrogenase Kinase 4 (PDK4) using HepaRG (AID 2283525); settings: mRNA level, 48 h; actives raise or lower the signal
Method in brief: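 HepaRG cells plated 48 h, then switched to serum-free induction medium and exposed in duplicate for 48 h to 8 half-log concentrations from 100 uM in 0.5% DMSO. PDK4 mRNA measured by qRT-PCR, normalized to ACTB, GAPDH and POLR2A; bidirectional fit versus DMSO.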

[3] = read-out: NAD(P)H dehydrogenase [quinone] 1 (NQO1), NQO1 (gene 1728); assay: LTEA_HepaRG_NQO1: Life Technologies and Expression Analysis (LTEA) Assay for NAD(P)H dehydrogenase [quinone] 1 (NQO1) using HepaRG (AID 2283526); settings: mRNA level, 48 h; actives raise or lower the signal
Method in brief: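 Human HepaRG hepatic cells received chemicals for 48 h in serum-free induction medium with 0.5% DMSO, up to 100 uM. Expression was assessed by TaqMan qRT-PCR against housekeeping controls and fitted bidirectionally against DMSO.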

[4] = read-out: Nuclear factor erythroid 2-related factor 2 (Homo sapiens) (UniProt Q16236); assay: LTEA_HepaRG_NFE2L2: Life Technologies and Expression Analysis (LTEA) Assay for Nuclear factor erythroid 2-related factor 2 (NFE2L2) Transcription Factor using HepaRG (AID 2283527); settings: mRNA level, 48 h; actives raise or lower the signal
Method in brief: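 Differentiated human HepaRG cells, serum-free induction medium, exposed 48 h in duplicate to eight half-log concentrations up to 100 uM in 0.5% DMSO. NFE2L2 mRNA by Fluidigm TaqMan qRT-PCR, normalised to ACTB, GAPDH, POLR2A; bidirectional change versus DMSO.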

[5] = read-out: succinate dehydrogenase complex iron sulfur subunit B (SDHB), SDHB (gene 6390); assay: LTEA_HepaRG_SDHB: Life Technologies and Expression Analysis (LTEA) Assay for succinate dehydrogenase complex iron sulfur subunit B (SDHB) using HepaRG (AID 2283528); settings: mRNA level, 48 h; actives raise or lower the signal
Method in brief: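 HepaRG, 48 h exposure, 8-pt half-log series from 100 uM in 0.5% DMSO, duplicates. Readout: SDHB mRNA by Fluidigm qRT-PCR vs housekeeping genes; bidirectional fit relative to DMSO.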

[6] = read-out: Signal transducer and activator of transcription 3 (Homo sapiens) (UniProt P40763); assay: LTEA_HepaRG_STAT3: Life Technologies and Expression Analysis (LTEA) Assay for Signal transducer and activator of transcription (STAT3) using HepaRG (AID 2283529); settings: mRNA level, 48 h; actives raise or lower the signal
Method in brief: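 Differentiated HepaRG cells, serum-free induction medium, dosed 48 h in duplicate, 8 half-log concentrations from 100 uM in 0.5% DMSO. STAT3 mRNA by qRT-PCR, normalised to ACTB, GAPDH, POLR2A; bidirectional fit versus DMSO.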

[7] = read-out: solute carrier (SLCO1B1), SLCO1B1 (gene 10599); assay: LTEA_HepaRG_SLCO1B1: Life Technologies and Expression Analysis (LTEA) Assay for solute carrier (SLCO1B1) using HepaRG (AID 2283530); settings: mRNA level, 48 h; actives raise or lower the signal
Method in brief: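 HepaRG, serum-free induction medium, 48 h dosing, 8-pt half-log from 100 uM, 0.5% DMSO vehicle, duplicates. Readout: SLCO1B1 mRNA, qRT-PCR, ACTB/GAPDH/POLR2A normalization; up or down fit vs DMSO.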

[8] = read-out: sulfotransferase 2A1 (SULT2A1), SULT2A1 (gene 6822); assay: LTEA_HepaRG_SULT2A1: Life Technologies and Expression Analysis (LTEA) Assay for sulfotransferase 2A1 (SULT2A1) using HepaRG (AID 2283531); settings: mRNA level, 48 h; actives raise or lower the signal
Method in brief: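 Transcript levels of SULT2A1, quantified by qRT-PCR and normalized to three housekeeping genes, serve as the readout. Human HepaRG cultures receive test chemicals for 48 h at up to 100 uM in half-log steps, with 0.5% DMSO vehicle.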

[9] = read-out: Transforming Growth Factor (TGFA), TGFA (gene 7039); assay: LTEA_HepaRG_TGFA: Life Technologies and Expression Analysis (LTEA) Assay for Transforming Growth Factor (TGFA) using HepaRG (AID 2283532); settings: mRNA level, 48 h; actives raise or lower the signal
Method in brief: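 Differentiated HepaRG cells exposed 48 hours in serum-free induction medium, 0.5% DMSO vehicle, 8-point half-log series from 100 uM, in duplicate. TGFA mRNA by TaqMan qRT-PCR, normalised to ACTB, GAPDH, POLR2A; bidirectional fit versus DMSO.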

[10] = read-out: Transforming Growth Factor (TGFB1), TGFB1 (gene 7040); assay: LTEA_HepaRG_TGFB1: Life Technologies and Expression Analysis (LTEA) Assay for Transforming Growth Factor (TGFB1) Transporter using HepaRG (AID 2283533); settings: mRNA level, 48 h; actives raise or lower the signal
Method in brief: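 HepaRG, 48 h post-plating, switched to serum-free induction medium; chemicals 100 uM top, half-log, 8 pts, 0.5% DMSO, dup; 48 h exposure; RNA → Fluidigm TaqMan qRT-PCR; norm ACTB/GAPDH/POLR2A; bidirectional fit vs DMSO.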

[11] = read-out: TIMP1, TIMP1 (gene 7076); assay: LTEA_HepaRG_TIMP1: Life Technologies and Expression Analysis (LTEA) Assay for TIMP1 using HepaRG (AID 2283534); settings: mRNA level, 48 h; actives raise or lower the signal;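 note: TaqMan qRT-PCR signal normalized to ACTB GAPDH and POLR2A housekeeping genes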
Method in brief: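 Readout is TIMP1 mRNA level measured by qRT-PCR and normalized to three housekeeping genes. Human HepaRG cells were treated for 48 h in duplicate at eight concentrations up to 100 uM (0.5% DMSO); gain or loss fitted against DMSO.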

[12] = read-out: Tumor necrosis factor receptor 1 (TNFRSF1A), TNFRSF1A (gene 7132); assay: LTEA_HepaRG_TNFRSF1A: Life Technologies and Expression Analysis (LTEA) Assay for Tumor necrosis factor receptor 1 (TNFRSF1A) using HepaRG (AID 2283535); settings: mRNA level, 48 h; actives raise or lower the signal
Method in brief: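 Read-out is TNFRSF1A transcript level by TaqMan qRT-PCR, normalized to three housekeeping genes, scored as gain or loss of signal versus 0.5% DMSO. Human HepaRG cells received test chemicals for 48 h at up to 100 uM (half-log series).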

[13] = read-out: Thyroid Hormone Responsive (THRSP), THRSP (gene 7069); assay: LTEA_HepaRG_THRSP: Life Technologies and Expression Analysis (LTEA) Assay for Thyroid Hormone Responsive (THRSP) using HepaRG (AID 2283536); settings: mRNA level, 48 h; actives raise or lower the signal
Method in brief: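 Differentiated HepaRG cells treated 48 h in serum-free induction medium with 8 half-log concentrations up to 100 uM (0.5% DMSO), duplicates. THRSP mRNA by TaqMan qRT-PCR normalised to ACTB, GAPDH, POLR2A; bidirectional fit versus DMSO.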

[14] = read-out: UDP glucuronosyltransferase (UGT1A1), UGT1A1 (gene 54658); assay: LTEA_HepaRG_UGT1A1: Life Technologies and Expression Analysis (LTEA) Assay for UDP glucuronosyltransferase (UGT1A1) using HepaRG (AID 2283538); settings: mRNA level, 48 h; actives raise or lower the signal
Method in brief: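 Human liver HepaRG cultures receive test chemical for 48 h, up to 100 uM in 0.5% DMSO, with phenobarbital induction controls. UGT1A1 mRNA is measured by qRT-PCR and normalized to ACTB, GAPDH and POLR2A.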

[15] = read-out: UDP glucuronosyltransferase (UGT1A6), UGT1A6 (gene 54578); assay: LTEA_HepaRG_UGT1A6: Life Technologies and Expression Analysis (LTEA) Assay for UDP glucuronosyltransferase (UGT1A6) using HepaRG (AID 2283539); settings: mRNA level, 48 h; actives raise or lower the signal
Method in brief: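 HepaRG, 48 h post-plating switch to serum-free induction medium; chemical 48 h, 100 uM top, half-log x8, duplicate, 0.5% DMSO. Phenobarbital 1mM induction control. UGT1A6 mRNA by TaqMan qRT-PCR; gain/loss fit vs DMSO.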

[16] = read-out: X-box binding protein 1 (XBP1), XBP1 (gene 7494); assay: LTEA_HepaRG_XBP1: Life Technologies and Expression Analysis (LTEA) Assay for X-box binding protein 1 (XBP1) using HepaRG (AID 2283540); settings: mRNA level, 48 h; actives raise or lower the signal
Method in brief: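 Transcript levels of XBP1, measured by qRT-PCR and normalised to three housekeeping genes, were fitted bidirectionally relative to 0.5% DMSO controls. Human HepaRG cells received eight-point half-log dilutions from 100 uM for 48 h.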

[17] = LTEA_HepaRG_LDH_cytotoxicity: Cytotoxicity Assessment in the Life Technologies and Expression Analysis (LTEA) Assay (AID 2283563; active = hit-call score of the fitted dose curve at least 0.9, where 1 is the maximum)
Method in brief: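 Cells were thawed and plated for 48 h. Medium was then replaced with serum-free induction medium. Chemicals (8 half-log points, maximum 100 uM, 0.5% DMSO) were added in duplicate for 48 h, after which spent medium was assayed for LDH.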

[18] = ATG_XTT_Cytotoxicity: Cytotoxicity Assessment in the Attagene TRANS-FACTORIAL HepG2 Assay (AID 2283584; active = hit-call score of the fitted dose curve at least 0.9, where 1 is the maximum)
Method in brief: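 Cells: human HepG2, transiently transfected with MRTU reporter constructs. Exposure 24 h. Readout: XTT, cell number. Baseline/neg ctrl DMSO; loss-of-signal scored.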

[19] = read-out: Cellular tumor antigen p53 (Homo sapiens) (UniProt P04637); assay: LTEA_HepaRG_TP53: Life Technologies and Expression Analysis (LTEA) Assay for Tumor Protein P53 (TP53) using HepaRG (AID 2283537); settings: mRNA level, 48 h; actives raise or lower the signal
Method in brief: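 HepaRG, 48 h exposure, top 100 uM, half-log 8-point, 0.5% DMSO vehicle, duplicates. Read: TP53 mRNA by TaqMan qRT-PCR, normalised to ACTB/GAPDH/POLR2A; bidirectional fit vs DMSO.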

[20] = TOX21_p53_BLA_p2_viability: Viability Assessment in the Tox21 HCT-116 p53 Agonism Beta-lactamase Assay, Phase 2 (AID 2283591; active = hit-call score of the fitted dose curve at least 0.9, where 1 is the maximum;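 note: compound exposure lasted 16 h at 37 °C; actives lower the ATP signal meaning cytotoxicity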)
Method in brief: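 HCT116 p53-bla cells, 4000/well, dosed after 5 h plating (217-fold dilution of DMSO stocks) and incubated 16 h at 37C. Viability taken as cellular ATP by CellTiter-Glo luminescence after 30 min RT; signal loss marks cytotoxicity.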

Measured: AC50

Chain of Signal transducer and activator of transcription 3 (Homo sapiens) (P40763 whole entry, looked up): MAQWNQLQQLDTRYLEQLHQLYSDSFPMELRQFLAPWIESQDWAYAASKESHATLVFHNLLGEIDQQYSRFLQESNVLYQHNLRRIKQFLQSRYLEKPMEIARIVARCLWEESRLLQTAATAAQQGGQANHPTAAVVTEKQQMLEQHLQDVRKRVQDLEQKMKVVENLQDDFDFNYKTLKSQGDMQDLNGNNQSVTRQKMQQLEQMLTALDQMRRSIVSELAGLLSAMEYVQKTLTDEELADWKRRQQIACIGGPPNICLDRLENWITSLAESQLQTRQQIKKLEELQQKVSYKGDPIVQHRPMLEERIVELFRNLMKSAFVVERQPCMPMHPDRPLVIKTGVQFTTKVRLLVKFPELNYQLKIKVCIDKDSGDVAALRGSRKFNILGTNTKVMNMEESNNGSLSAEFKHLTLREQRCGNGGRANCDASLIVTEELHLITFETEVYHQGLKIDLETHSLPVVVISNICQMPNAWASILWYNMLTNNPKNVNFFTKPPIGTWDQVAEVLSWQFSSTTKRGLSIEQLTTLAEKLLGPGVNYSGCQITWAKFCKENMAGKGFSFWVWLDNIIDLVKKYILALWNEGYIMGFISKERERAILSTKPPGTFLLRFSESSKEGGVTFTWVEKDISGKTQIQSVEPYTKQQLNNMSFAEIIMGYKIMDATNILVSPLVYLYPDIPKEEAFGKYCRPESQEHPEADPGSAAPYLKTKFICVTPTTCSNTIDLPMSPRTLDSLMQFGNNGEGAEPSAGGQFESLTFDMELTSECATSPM
Chain of Nuclear factor erythroid 2-related factor 2 (Homo sapiens) (Q16236 whole entry, looked up): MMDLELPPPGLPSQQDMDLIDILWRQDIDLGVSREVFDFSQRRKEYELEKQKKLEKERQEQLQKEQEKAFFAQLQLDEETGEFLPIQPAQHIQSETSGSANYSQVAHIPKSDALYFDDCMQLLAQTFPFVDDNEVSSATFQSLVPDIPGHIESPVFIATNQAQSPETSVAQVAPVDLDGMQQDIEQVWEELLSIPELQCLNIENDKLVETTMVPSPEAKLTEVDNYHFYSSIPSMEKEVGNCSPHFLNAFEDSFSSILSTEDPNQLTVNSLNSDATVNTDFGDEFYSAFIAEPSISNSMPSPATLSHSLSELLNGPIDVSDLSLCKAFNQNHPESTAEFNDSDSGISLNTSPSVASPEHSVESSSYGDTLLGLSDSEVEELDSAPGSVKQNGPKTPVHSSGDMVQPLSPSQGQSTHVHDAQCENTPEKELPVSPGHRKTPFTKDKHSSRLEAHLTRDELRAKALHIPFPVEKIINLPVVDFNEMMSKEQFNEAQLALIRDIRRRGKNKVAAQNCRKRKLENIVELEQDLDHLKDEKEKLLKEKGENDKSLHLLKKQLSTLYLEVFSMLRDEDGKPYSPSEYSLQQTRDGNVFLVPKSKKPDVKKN
Chain of Cellular tumor antigen p53 (Homo sapiens) (P04637 whole entry, looked up): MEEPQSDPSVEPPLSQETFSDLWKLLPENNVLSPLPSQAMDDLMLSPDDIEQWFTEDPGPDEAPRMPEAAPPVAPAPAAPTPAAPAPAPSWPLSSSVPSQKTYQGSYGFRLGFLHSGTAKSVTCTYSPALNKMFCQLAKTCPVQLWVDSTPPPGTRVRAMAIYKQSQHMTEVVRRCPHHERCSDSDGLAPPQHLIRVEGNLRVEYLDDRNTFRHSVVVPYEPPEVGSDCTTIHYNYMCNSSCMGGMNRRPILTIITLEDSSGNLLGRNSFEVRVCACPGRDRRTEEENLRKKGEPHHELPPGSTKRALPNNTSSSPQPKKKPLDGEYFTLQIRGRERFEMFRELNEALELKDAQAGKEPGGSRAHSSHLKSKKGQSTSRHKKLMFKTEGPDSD

O=C1CCCCC1
active: [12] 0.0538 µM
not listed: [19] | [20]
inactive: all other assays above

CCC(C)N(C)C(=O)c1cc2ccccc2c(-c2ccccc2Cl)n1 (stereo not given)
active: [1] 6.3 µM | [2] 40.9 µM | [4] 16.8 µM | [5] 11.1 µM | [8] 8.44 µM | [14] 2.1 µM
inactive: all other assays above

O=C(O)CC(O)(CC(=O)O)C(=O)O
not listed: [17] | [18] | [20]
inactive: all other assays above
